Screens (PubChem)
Most compounds without a hit are left out; they make up all but 7.7% or so of the library.
HCMV antiviral: inhibitors of human cytomegalovirus; 410,000 tested, 4.5% active; activity change, negative = inhibition, % at 57.5 µM; AID 1259415; HFF cells, HCMV-luciferase reporter, 72 h; active compounds read low; in the data active = activity change below about -60%; inconclusive = no clear call, values can overlap the other calls; inactive = above about -39%
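Compounds were evaluated in HFFs infected with an HCMV luciferase reporter virus (MOI 1 PFU/cell). Luciferase in lysates collected 72 h post infection served as the replication measure.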
RE007 growth inh: less growth of the S. pombe RE007 Vpr strain; S. pombe RE007 Vpr strain, BacTiter-Glo ATP luminescence, 24 h; Potency, µM (series often up to 92.2 µM), for inactives: top-dose activity change, negative = less growth, hits mostly inhibitors; 360,000 tested, 0.21% active; AID 651644; active = well fitted falling curve with a large enough effect; inconclusive = small, poorly fitted or top-dose-only effect; inactive = no such curve, though single readings can be large or run the other way; also: potency is read from the fitted curve at half-maximal effect; nearly all actives have a fitted effect of over 50% in size
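Fission yeast strain RE007, carrying one chromosomally integrated HIV-1 vpr copy, was seeded at OD 0.01 in PMG+AL medium with 23 nL pinned compound. After 24 h at 30 °C and 99% humidity, viability was read by BacTiter-Glo luminescence.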
FBPA Giardia inh: blocks Giardia fructose-bisphosphate aldolase activity. Potency, µM (titrated, usually from 59.6 µM), without a hit: top-dose activity, negative = inhibition, usual class: inhibitors. purified Giardia FBPA. A8B2U2. 290,000 tested, 0.71% active; also: potency is read from the fitted curve at half-maximal effect; nearly all actives have a fitted effect of over 55% in size
Target sequence (A8B2U2 whole entry, looked up): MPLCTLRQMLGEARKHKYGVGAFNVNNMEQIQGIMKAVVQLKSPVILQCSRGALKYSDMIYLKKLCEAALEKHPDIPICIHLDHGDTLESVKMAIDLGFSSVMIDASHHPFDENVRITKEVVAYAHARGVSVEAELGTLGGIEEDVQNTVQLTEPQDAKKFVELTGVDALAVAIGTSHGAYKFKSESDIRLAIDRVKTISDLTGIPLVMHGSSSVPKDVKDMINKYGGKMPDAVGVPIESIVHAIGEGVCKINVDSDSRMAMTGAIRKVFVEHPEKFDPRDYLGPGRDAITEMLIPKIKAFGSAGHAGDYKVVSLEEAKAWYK
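Giardia FBPA (40 nM reagent) was preincubated 10 min at RT with compound (up to 57.5 uM final), then substrate plus GAPDH/TPI/NAD/arsenate coupling system with diaphorase/resazurin was added; resorufin fluorescence (525/598 nm) was read after 20 min.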
FMDV antiviral: antivirals against foot and mouth disease virus | FMDV antiviral cell-based qHTS | Potency, µM (series often up to 57.9 µM), without a hit: top-dose activity change, negative = inhibition, most hits filed as inhibitors | 410,000 tested, 1.2% active; calls by dose curve; tested in HEK293T cells; also: read-out not given here; potency is read from the fitted curve at half-maximal effect; nearly all actives have a fitted effect of over 45% in size
TbPYK inhibitor: blocks Trypanosoma brucei pyruvate kinase. Q57TT1. TbPYK enzyme, Kinase-Glo Plus ATP luminescence, 45 min. Potency, µM (titrated, usually from 76.8 µM), without a hit: at the top dose activity, negative = inhibition, most hits filed as inhibitors. 410,000 tested, 0.12% active. AID 624173; also: potency is read from the fitted curve at half-maximal effect; nearly all actives have a fitted effect of over 50% in size
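Screened from lowest to highest concentration, compounds were pinned into TbPYK/substrate mixtures, and ADP (130 uM final) was added. Plates sat at room temperature for 45 min prior to Kinase-Glo Plus detection by luminescence.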
Sm TGR inh: blocks Schistosoma mansoni thioredoxin glutathione reductase; AID 485364; Potency, µM (highest dose often 114 µM), without a hit: at the highest dose activity change, negative = inhibition, hits mostly inhibitors; purified TGR, DTNB reduction, TNB absorbance 405 nm; Q962Y6; 360,000 tested, 3% active; also: potency is read from the fitted curve at half-maximal effect; nearly all actives have a fitted effect of over 60% in size
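First, TGR (20 nM dispensed) and NADPH were mixed with compound. Second, a 15 min room-temperature incubation followed. Third, further NADPH and then DTNB were added to start the reaction. Finally, TNB absorbance was monitored kinetically.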
The depositor's hits bear a star. Unless noted, calls follow the shape of the dose curve; as a rule, active = well fitted curve in the direction sought with a large enough effect; inconclusive = small, poorly fitted or top-dose-only effect, or another doubt; inactive = no such curve, though single readings can be large; an effect the other way counts as inactive or inconclusive. % is scaled to controls: 0 for no effect and ±100 for the full control effect.

Screening N#CCS(=O)(=O)c1cccc[n+]1[O-] returned HCMV antiviral -2.
`O=C(CCl)N1N=C(c2ccco2)CC1c1ccco1` (configuration not stated) gave HCMV antiviral -72*, RE007 growth inh 5%, FBPA Giardia inh 0%, FMDV antiviral -24%, TbPYK inhibitor -14% and Sm TGR inh 6.3µM*.
For CCn1c(C)c(C(C)=O)c(NCc2ccccc2)nc1=S the results were HCMV antiviral -81*, RE007 growth inh -1%, FBPA Giardia inh -20%, FMDV antiviral 51%, TbPYK inhibitor 8% and Sm TGR inh -19%.
For COC(=O)N1CCC2(CC1)CN(c1cccc(-c3ccccc3)c1)C2 the results were FBPA Giardia inh -6%, FMDV antiviral 6% and TbPYK inhibitor 0%.
Screening COc1ccc(-c2nc3cnc(Nc4ccc(F)c(Cl)c4)cc3n2C)cc1OC returned HCMV antiviral -30.
Screening CCOC(=O)C1CCC(CN(Cc2ccc(OC)cc2)S(=O)(=O)c2ccc(F)c(C(=O)Nc3c(C)cccc3C)c2)CC1 (configuration not stated) returned HCMV antiviral -12, FMDV antiviral inconclusive, TbPYK inhibitor 3% and Sm TGR inh 8%.
Screening COc1ccc(NC(=O)CSc2nc3c(cc2C#N)CN(C)CC3)cc1 returned HCMV antiviral -14, RE007 growth inh -12%, FBPA Giardia inh -17%, FMDV antiviral 2%, TbPYK inhibitor 5% and Sm TGR inh 79µM*.
`N#Cc1c(Nc2ccccc2Cl)s[nH]c1=O` gave HCMV antiviral -87*, RE007 growth inh 4%, FBPA Giardia inh -2%, FMDV antiviral -18%, TbPYK inhibitor -12% and Sm TGR inh -5%.
For Cc1cc2c(cc1S(=O)(=O)CCC(=O)N1CCCC(C)C1)OCC(=O)N2 (configuration not stated) the results were HCMV antiviral 4, FMDV antiviral -22%, TbPYK inhibitor 3% and Sm TGR inh -4%.
CN1CCN(c2ccc(S(=O)(=O)N3CCCCC3)cc2NC(=O)/C=C/c2ccc(Cl)c([N+](=O)[O-])c2)CC1 was read as HCMV antiviral -80*, RE007 growth inh 4%, FMDV antiviral inconclusive, TbPYK inhibitor -2% and Sm TGR inh 4%.
For CCOC(=O)c1ccc(NC(=O)C2=C(C)Nc3nc(SCc4ccc(Cl)cc4)nn3C2c2ccc(C)cc2)cc1 (configuration not stated) the results were HCMV antiviral -16, FMDV antiviral -16%, TbPYK inhibitor 3% and Sm TGR inh 10%.
For COc1ccc(Nc2nccc3c2cc(-c2ccc(C(=O)N(C)C)cc2)n3C)c(OC)c1 the results were HCMV antiviral -15.
Cc1ccc2c(c1)c1c(c(=O)n(-c3ccccc3)c(=O)n1CC(=O)N1CCCC1)n2C was read as HCMV antiviral 1, FMDV antiviral -10%, TbPYK inhibitor -5% and Sm TGR inh 13%.
O=C(CCCCCn1c(=O)c2sccc2n(CC(=O)Nc2cccc(Cl)c2)c1=O)NCc1ccc2c(c1)OCO2 was read as HCMV antiviral 1, FMDV antiviral -20%, TbPYK inhibitor -4% and Sm TGR inh inconclusive.
Screening Cc1ccc(CNC(=O)c2ccc(N3CCCC3)c(NC(=O)Nc3ccc(F)c(Cl)c3)c2)cc1 returned HCMV antiviral -5, FMDV antiviral 5%, TbPYK inhibitor -21% and Sm TGR inh -1%.
For O=C(/C=C/c1ccc(-c2ccc(F)cc2)o1)N1CCCC1 the results were HCMV antiviral 48, RE007 growth inh -19%, FBPA Giardia inh 3%, FMDV antiviral 14%, TbPYK inhibitor -3% and Sm TGR inh 35µM*.
CC(NC(=O)C1CC12CCC2)c1ccccc1 (configuration not stated) was read as HCMV antiviral -61*, RE007 growth inh 16%, FBPA Giardia inh 12%, FMDV antiviral 9%, TbPYK inhibitor 6% and Sm TGR inh 2%.
Screening FC(F)(F)c1ccc(Nc2cc3c(cn2)ncn3CC2CC2)cc1 returned HCMV antiviral 7.
`CNC(=O)Oc1cccc(-c2cn3cc(Cl)ccc3n2)c1` gave HCMV antiviral inconclusive, RE007 growth inh inconclusive, FBPA Giardia inh -16%, FMDV antiviral -90%, TbPYK inhibitor -23% and Sm TGR inh 2%.
`CCN(CC)c1ccc(/C=N/NC(=O)c2c(Cl)cnn2C)c(O)c1` gave HCMV antiviral -101*, RE007 growth inh inconclusive, FBPA Giardia inh 14%, FMDV antiviral 21%, TbPYK inhibitor 0% and Sm TGR inh -25%.
`Cc1c(Br)c(O)c(Br)c(O)c1/C=N/n1c(-c2ccccc2)n[nH]c1=S` gave RE007 growth inh 7%, FBPA Giardia inh -14%, FMDV antiviral -5%, TbPYK inhibitor inconclusive and Sm TGR inh 35µM*.
`CCCCN(CC)C(=O)CCCn1c(=O)c2cccn2c2ccccc21` gave HCMV antiviral inconclusive, FMDV antiviral -22%, TbPYK inhibitor 3% and Sm TGR inh -3%.
`Cc1ccc(S(=O)(=O)c2nc(-c3ccco3)oc2N2CCC(C)CC2)cc1` gave HCMV antiviral 11, RE007 growth inh 6%, FMDV antiviral 33%, TbPYK inhibitor -18% and Sm TGR inh 40µM*.
`Cc1cc2nc(-c3ccc(NC(=O)c4ccccc4F)cc3)oc2cc1C` gave HCMV antiviral 25, FMDV antiviral 11%, TbPYK inhibitor 0% and Sm TGR inh -10%.
`CCC(Sc1nnc(C)n2c1cc1occc12)C(=O)Nc1ccccc1F` (configuration not stated) gave HCMV antiviral -31, FMDV antiviral 0%, TbPYK inhibitor 1% and Sm TGR inh -7%.
For CC(C)(C)OC(=O)NCc1ccc(CNC(=O)c2[nH]cnc2C(=O)Nc2ccccc2F)cc1 the results were HCMV antiviral -32, RE007 growth inh -14%, FMDV antiviral 20µM* and TbPYK inhibitor 0%.
COc1ccccc1NC(=O)CSc1nccc(-c2ccco2)n1 was read as HCMV antiviral 16, RE007 growth inh 1%, FMDV antiviral -13%, TbPYK inhibitor -13% and Sm TGR inh 25µM*.
